Experimental data as given in PMC4336329 (PLoS ONE, 2015).
In all, about 310,000 compounds went through this assay and about 14,000 (4.5%) showed an effect of 50% or more. Effects have a minus sign here. This excerpt belongs to a sample that is enriched for strong results.

These molecules were tested against human ether-à-go-go-related gene (hERG) potassium channel (human, UniProt Q12809) (assay: primary screen, population patch clamp on CHO cells stably expressing hERG; higher = less effect of the substance).
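Also: peak tail current of the secondary pulse compared with the same well before compound.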

human ether-à-go-go-related gene (hERG) potassium channel, sequence (Q12809 whole entry, looked up): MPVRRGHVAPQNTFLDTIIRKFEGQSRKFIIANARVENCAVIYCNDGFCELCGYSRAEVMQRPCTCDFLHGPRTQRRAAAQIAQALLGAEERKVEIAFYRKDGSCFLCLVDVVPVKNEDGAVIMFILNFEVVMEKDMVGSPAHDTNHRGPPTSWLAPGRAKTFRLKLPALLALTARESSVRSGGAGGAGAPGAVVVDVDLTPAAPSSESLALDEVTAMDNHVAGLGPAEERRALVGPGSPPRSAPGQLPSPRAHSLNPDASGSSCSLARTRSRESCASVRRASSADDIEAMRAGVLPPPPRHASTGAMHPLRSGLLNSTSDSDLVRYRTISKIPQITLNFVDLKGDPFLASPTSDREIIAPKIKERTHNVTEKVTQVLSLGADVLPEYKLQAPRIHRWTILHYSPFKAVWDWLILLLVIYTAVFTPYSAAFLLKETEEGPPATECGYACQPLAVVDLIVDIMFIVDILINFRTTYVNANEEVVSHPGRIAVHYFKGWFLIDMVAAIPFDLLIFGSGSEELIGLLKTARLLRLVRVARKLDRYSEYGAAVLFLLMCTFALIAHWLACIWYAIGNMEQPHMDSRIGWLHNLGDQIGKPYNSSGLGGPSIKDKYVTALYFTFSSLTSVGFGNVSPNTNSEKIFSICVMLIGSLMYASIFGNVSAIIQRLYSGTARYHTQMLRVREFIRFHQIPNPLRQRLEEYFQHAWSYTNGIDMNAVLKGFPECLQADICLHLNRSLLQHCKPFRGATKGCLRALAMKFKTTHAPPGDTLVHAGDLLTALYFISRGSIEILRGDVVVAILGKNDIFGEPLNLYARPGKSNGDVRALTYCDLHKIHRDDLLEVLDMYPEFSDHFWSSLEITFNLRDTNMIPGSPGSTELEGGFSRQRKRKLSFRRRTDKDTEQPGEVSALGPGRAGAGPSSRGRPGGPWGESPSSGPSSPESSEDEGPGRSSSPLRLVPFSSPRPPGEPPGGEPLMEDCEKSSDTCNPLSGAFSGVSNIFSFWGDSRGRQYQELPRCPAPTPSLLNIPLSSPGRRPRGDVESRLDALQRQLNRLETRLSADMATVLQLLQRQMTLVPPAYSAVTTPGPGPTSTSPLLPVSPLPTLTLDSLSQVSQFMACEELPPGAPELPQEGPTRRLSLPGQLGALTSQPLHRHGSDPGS

SMILES | hERG current change (%, negative = inhibition) at 10uM
Cc1cccc(NC(=S)NCCc2c[nH]c3ccccc23)c1 | -4.25%
CN(C)CCN(C(=O)CN1C(=O)c2ccccc2C1=O)c1nc2cc3c(cc2s1)OCCO3.Cl | -53.8%
c1ccc(-c2nc(N3CCCC3)nc3ccccc23)cc1 | 8.87%
CCN(CC)c1ccc(C(=O)OCC(=O)Nc2cccc(S(=O)(=O)NC3=NCCCCC3)c2)cc1 | 7.02%
COc1ccccc1N1CCN(C(=O)C2CC2)CC1 | 20%
CC(C)CCN1C(=O)c2ccc(C(=O)NCC3CCCO3)cc2C1=O (stereo not drawn) | -8.48%
O=C(NCc1ccccc1)/C(=C\c1ccc(O)cc1)NC(=O)c1ccco1 | -20.7%
Cn1c(=O)c2c(nc(SCC(=O)NCc3ccc4c(c3)OCO4)n2Cc2ccc(Cl)cc2)n(C)c1=O | -50.6%
O=C(CSc1nc2cc(C(=O)O)ccc2c(=O)n1-c1ccc(F)cc1)Nc1ccc(F)c(F)c1F | 1.54%
CCOC(=O)CSc1nc2c(sc3ccc([N+](=O)[O-])cc32)c(=O)n1Cc1ccco1 | -32.4%
COc1ccc(NC(=O)CSc2nc3ccccc3c(=O)n2CCCN2CCOCC2)c(OC)c1 | -34.6%
Cc1ccc(CN2CCC(NC(=O)c3ccccc3)CC2)cc1 | -75%
O=C(NCC(=O)N1CCC2(CC1)NCCc1[nH]cnc12)c1ccc2ccccc2c1 | 11.7%
COc1ccc(N2CCN(C(=O)c3cc(C)on3)CC2)cc1 | 6.64%
COc1cc2c(cc1OC)C(c1cccs1)N(C(=O)c1ccc(S(=O)(=O)N(C)C)cc1)CC2 (stereo not drawn) | -72.6%
C=CCNC(=S)NNc1nc(Nc2ccccc2)nc(N2CCCCC2)n1 | 10.3%
CC(C)NC(=O)COC(=O)c1ccc(Cl)c(S(N)(=O)=O)c1 | 18.6%
Cl.O=C(COc1ccccc1F)NC1CCN(Cc2ccccc2)CC1 | -38.5%
O=C(NCCCn1ccnc1)C1CCCN(S(=O)(=O)c2cc(Cl)ccc2Cl)C1 (stereo not drawn) | -60.3%
C(#Cc1ccccc1)C[N+]1(CC#Cc2ccccc2)CCCC1.[Br-] | -55.5%
Nn1c(SCC(=O)Nc2nccs2)nnc1C1CC1 | 6.89%
Cc1ccc(C(=O)Nc2ccc(Cl)cc2C(=O)c2ccccc2)cc1 | 17.1%
CCc1nc(N(CC)CC)c2oc3ccccc3c2n1.Cl | -21.1%
CCn1c(SCC(=O)Nc2ccc(OC)cc2)nnc1-c1ccco1 | -22.3%

SMILES | hERG current change (%, negative = inhibition) at 10uM
CCn1c(SCC(=O)NC2CC2)nnc1-c1cccc(OC)c1 | -66.6%
CCOc1ccc(OCc2cccc(C(=O)N3CCCC3)c2)cc1 | -11.6%
Cc1cccc(C(=O)NN2C(=O)C3C(c4ccccc4)C=CC(c4ccccc4)C3C2=O)c1 (stereo not drawn) | 3.83%
Cc1ccc(NC(=O)N2CCN(C(=O)c3ccco3)CC2)cc1Cl | -2.38%
C=CCn1c(=O)c2ccccc2n2c(SCC(=O)NC)nnc12 | -1.24%
COc1ccccc1OCCCCN1CCN(c2ccccc2OC)CC1.O=C(O)C(=O)O | -43.1%
CCN(CC)S(=O)(=O)c1ccc(NC(=O)CSc2ncnc3ccccc23)cc1 | -8.71%
COc1ccc(C(=O)COC(=O)c2ccn(C)n2)cc1 | -14.5%
Cn1cc([C@@H]2C[C@H]3CN(C4CCCC4)C(=O)[C@]34CCCN24)c(-c2ccccc2)n1 | -18.5%
COCCn1c(SCC(=O)N(C)c2c(N)n(Cc3ccccc3)c(=O)[nH]c2=O)nnc1-c1cccc(C)c1 | 24.7%
N/C(=N\OC(=O)COc1ccc2ccccc2c1Br)c1ccncc1 | 5.98%
O=C(O)CCS(=O)(=O)c1ccc(-c2ccccc2)cc1 | 19.3%
Cc1cc(C)cc(NC(=O)N2CCN(C/C=C/c3ccccc3)CC2)c1 | -69%
CCOc1ccc(-n2nnnc2-c2nc3ccccc3s2)cc1 | 11.9%
COC(=O)c1ccc(-n2cncn2)c([N+](=O)[O-])c1 | 12%
CCN(CC)CCn1c(=S)[nH]c2cc(C(=O)N3CC(C)CC(C)C3)ccc2c1=O (stereo not drawn) | -14.7%
COc1cccc(C2=NOC(C(=O)Nc3ccc(OC)c(OC)c3)C2)c1 (stereo not drawn) | -11.8%
O=C(N=C1SC2CS(=O)(=O)CC2N1c1ccc(Cl)cc1Cl)C1CC1 (stereo not drawn) | -7.48%
CC(=O)Nc1ccc(CN2CCCC(CCC(=O)NCc3ccccc3F)C2)cc1 (stereo not drawn) | -8.19%
O=C(O)CC(NS(=O)(=O)c1cccc2nsnc12)c1ccc(F)cc1 (stereo not drawn) | -17.2%
CCc1cc(=O)oc2cc(C)cc(OC(C)C(=O)NCC(O)c3ccccc3)c12 (stereo not drawn) | 4.7%
CCc1cccc(C)c1NC(=O)C1CCCN(S(C)(=O)=O)C1 (stereo not drawn) | 23.6%
CCn1c(N)[n+](CC(=O)Nc2ccc(SC(F)F)cc2)c2ccccc21.[Cl-] | -78.4%
CCCCCn1c(CN2CCN(Cc3ccccc3)CC2)nc2c1c(=O)n(C)c(=O)n2C | -68%
